Screening data from PubChem.
Only some compounds are listed: those with a hit (about 8% of all), similar ones and a draw of the others.
HT1080 IDH1KD tx: qHTS for induction of synthetic lethality in tumor cells producing 2HG: qHTS for the HT-1080-IDH1KD cell line | HT-1080 IDH1 knockdown viability, ATP luminescence, 48 h | Potency, µM (titrated, usually from 46.1 µM), for the others: top-dose activity, negative = toxicity, actives largely listed as cytotoxic | 360,000 compounds, 2% hits | AID 686971, 2013;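 further: 0% = DMSO wells and -100% = cell-free medium wells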
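Using the IDH1-knockdown HT-1080 line run in the same batch and compound series as the NT line, viability after 48 h at 37 °C was determined by CellTiter-Glo luminescence and expressed as % activity.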
KB-3-1 tox: qHTS assay for MDR1-selective chemotherapeutics: Primary screen using the parental adenocarcinoma cell KB-3-1; 400,000 compounds, 1.4% hits; KB-3-1 viability, CellTiter-Glo ATP luminescence, 72 h; Potency, µM (doses to about 46.1 µM), actives largely listed as cytotoxic; further: on the % scale 0 is the no-effect control and ±100 the full control effect; nearly all actives have a fitted effect of over 60% in size
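Cytotoxicity measured as CellTiter-Glo luminescence after 72 h at 37 C. Compound titrations were pinned onto drug-naive KB-3-1 parental adenocarcinoma cells grown in DMEM with 10% FBS, and normalized data fitted to concentration-response curves.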
MCF10A rerep: A quantitative high throughput screen for small molecules that induce DNA re-replication in MCF 10a normal breast cells. MCF 10A DNA re-replication, Hoechst nuclear intensity, 48 h. Potency, µM (highest dose often 46.1 µM), for the others: top-dose activity, positive = re-replication, most hits filed as activators. 350,000 compounds, 2.9% hits. AID 624296, 2012; further: % of control where 0% means no effect; nearly all actives have a fitted effect of over 50% in size
SW480 rerep: A quantitative high throughput screen for small molecules that induce DNA re-replication in SW480 colon adenocarcinoma cells. AID 624297, 2012. Potency, µM (titrated, usually from 46.1 µM), for the others: at the highest dose re-replication activation, hits mostly activators. SW480 DNA re-replication, Hoechst DNA content imaging, 48 h. 340,000 compounds, 1.8% hits; further: % of control where 0% means no effect; nearly all actives have a fitted effect of over 55% in size
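Treated cells incubate 48 hr (37 C, 5% CO2), are stained 40 min with Hoechst, and nuclear fluorescence is enumerated; a rise in nuclei with high DNA signal marks re-replication.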
KB-V1 cytotox: qHTS assay for MDR1-selective chemotherapeutics: Primary screen using the drug-selected MDR subline cells KB-V1 | KB-V1 MDR cells viability, CellTiter-Glo, 72 h | Potency, µM (highest dose often 46.1 µM), most hits filed as cytotoxic | 400,000 compounds, 3.4% hits | AID 1347076, 2019; further: on the % scale 0 is the no-effect control and ±100 the full control effect; nearly all actives have a fitted effect of over 60% in size
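KB-V1, DMEM (no phenol red) + 10% FBS; cpd pin-transferred, titration series; 72 h, 37 degrees C; CellTiter-Glo, luminescence. Data normalized, curve-fit.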
HT1080NT lethal: qHTS for induction of synthetic lethality in tumor cells producing 2HG: qHTS for the HT-1080-NT fibrosarcoma cell line; HT-1080-NT fibrosarcoma viability, CellTiter-Glo ATP luminescence, 48 h; Potency, µM (titrated, usually from 46.1 µM), inactives show top-dose activity, negative = less viability, actives largely listed as cytotoxic; 360,000 compounds, 1.6% hits; AID 686970, 2013;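 further: NT is the 2HG producing partner of a matched IDH1 knockdown line; 0% = DMSO-treated cells and -100% = media-only wells without cells; nearly all actives have a fitted effect of over 55% in size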
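HT-1080-NT fibrosarcoma cells (2HG-overproducing), 750 cells/well in RPMI with 5% FBS, dosed after 2 h and incubated 48 h at 37C. CellTiter-Glo luminescence normalized to DMSO and no-cell wells; concentration-response curves fitted and classed.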
Starred values were filed as active, the others as inactive; i = inactive; ? = inconclusive; . = no result shown; [ ] = dose if it differs, or a comment. The call rests on the fitted dose curve; in most records, active means well fitted curve in the direction sought with a large enough effect; inconclusive means small, poorly fitted or top-dose-only effect, or another doubt; inactive means no such curve, though single readings can be large; an effect the other way counts as inactive or inconclusive. Potency means the concentration at half of the fitted maximal effect.

SMILES | HT1080 IDH1KD tx | KB-3-1 tox | MCF10A rerep | SW480 rerep | KB-V1 cytotox | HT1080NT lethal
COc1cc(/C=C2\N=C(c3ccccc3)NNC2=O)cc(OC)c1OC | 3.3µM* | 4.6µM* | 1.8µM* | 5.8µM* | 4.1µM* | 4.6µM*
Cn1c(NCCN2CCCC2)nc2cc(-c3cccc(C(F)(F)F)c3)sc2c1=O | ? | i | . | . | i | 21µM*
Cc1ccc(Sc2c(C=O)c3ccccc3n2C)cc1 | ? | 23µM* | ? | 15µM* | ? | ?
CCOC(=O)c1c(N)sc(=S)c2c1CCC2 | -5% | i | -6% | -6% | ? | -2%
O=C(NCCc1ccccc1)C(=O)NCC1OCCN1S(=O)(=O)c1ccc(Br)cc1 (stereo not drawn) | -4% | i | ? | -8% | i | -12%
CC1CCN(C(=O)CCCN2C(=O)c3cccnc3Oc3ccc(Cl)cc32)CC1 | -4% | i | ? | ? | i | -36%
Cc1ccc(-n2nnc3c(SCC(=O)NCc4ccco4)ncnc32)cc1 | ? | ? | 23µM* | 8% | ? | ?
FC(F)(F)c1ccc(CN2C[C@@H]3C(c4ccc(Cl)nc4)C4(c5cccnc5)CC3(C4)[C@H]2c2ccccc2)cc1 (stereo partly drawn) | ? | 15µM* | 28% | 4% | ? | ?
CCOC(=O)c1ccc2[nH]cc(C(C)=O)c(=O)c2c1 | 0% | i | 3% | -2% | i | 26%
C=CC[C@]12CC=CC(=O)[C@@]1(O)O[C@H](c1ccc(OC)c(OC)c1)[C@H]2C | -16% | ? | 6.5µM* | ? | ? | -2%
Cc1ccc(C(=O)Nc2cccc(S(=O)(=O)N(C)c3ccccc3)c2)o1 | 10% | i | 7% | -1% | 16µM* | 2%
C[C@H](CO)N1C[C@H](C)[C@@H](CN(C)C(=O)Nc2ccccc2)Oc2ccc(NC(=O)C3CC3)cc2C1=O | 7% | i | -2% | 6% | i | 6%
Cc1ccc(Nc2nc(CSc3nnc(-c4ccccc4)n3C)cs2)cc1 | -2% | ? | ? | 13% | i | 0%
COC(=O)c1cc2c(ccn2-c2ccc(F)cc2)n1CC(=O)OC(C)C | -22% | i | 16µM* | -8% | ? | -2%
O=C(Nc1ccc2nc3n(c(=O)c2c1)CCCC3)c1cccc([N+](=O)[O-])c1 | 2% | i | 0% | 1% | ? | 11%
COc1cc(-c2nnc(-c3cccs3)o2)cc(OC)c1OC | 9% | i | 21% | -2% | ? | 17%
Nc1ncnc(Nc2ccc(F)cc2)n1 | 3% | i | 13% | -1% | i | 2%
Cc1cccn2c(=O)c(C=O)c(N3CCCCCC3)nc12 | ? | i | ? | -9% | 15µM* | -6%
COc1ccc(CCNC(=O)c2cc(C(=O)c3cc(Cl)ccc3O)cn(CCc3ccc(OC)cc3)c2=O)cc1 | 0% | i | -51% | ? | 2.6µM* | -11%
COc1cccc(/C=N/NC(=O)C[n+]2ccccc2)c1O | -1% | i | ? | ? | i | 1%
COc1ccc(OC)c(Nc2nc(N)nc(-c3cc4ccccc4o3)n2)c1 | 2%[9.24 µM] | ? | ? | ? | 15µM* | -28%
CCOc1cc(C(=O)Nc2cnccn2)cc(OCC)c1OCC | 10µM* | i | ? | ? | ? | ?
CCN(CC)CCn1nc2c3c(cccc3c1=O)-c1ccccc1-2 | 21µM* | ? | 21% | 9.2µM* | 5.8µM* | 15µM*
CC(/C=C/c1ccco1)=N\NC(=O)CNc1ccc2ccccc2c1 | -3% | i | 7% | 5% | i | -10%
CCN(CC)C(=O)[C@H]1C[C@H](CC(=O)NC(C)(C)C)C(=O)N2CCc3c([nH]c4ccc(Cl)cc34)[C@]12C | 0% | i | -4% | 5% | i | 3%
SMILES | HT1080 IDH1KD tx | KB-3-1 tox | MCF10A rerep | SW480 rerep | KB-V1 cytotox | HT1080NT lethal
O=C(Nc1ccc(Cl)c(Cl)c1)Nc1nc(-c2ccccc2)cs1 | -19% | 12µM* | ? | 27% | 6.5µM* | 3%
Cc1nn(Cc2c(F)c(F)c(F)c(F)c2F)c(C)c1NC(=O)c1ccc(COc2ccc(Cl)cc2Cl)o1 | ? | ? | ? | ? | 18µM* | ?
CCOCCn1c(C)c(C(=O)OCC)c2cc(O)c3ccccc3c21 | 7% | i | 14% | -1% | 2.1µM* | 0%
CN(C)c1cccc(CNC(=O)c2csc([C@@H]3C[C@H](O)[C@@H](CO)O3)n2)c1 | 3% | i | . | . | i | -3%
O=P(O)(CCc1ccncc1)CN1CCCCC1 | 23% | i | 5.8µM* | ? | i | ?
CCOC(=O)c1c(C)oc2nc(C)nc(Nc3ccc(C)c(Cl)c3)c12 | . | i | . | . | i | .
CC1CCN(S(=O)(=O)c2ccc3c(c2)N(CC(=O)NCc2ccccc2)C(=O)CO3)CC1 | . | i | . | . | ? | .
O=C(N1CCN(c2cccc(Cl)c2)CC1)C1(c2cccs2)CCOCC1 | 0% | ? | 8% | -189% | 4.6µM* | 2%
Cc1ccc2c(CN(C)Cc3ccccc3)cc(=O)oc2c1C | ? | ? | 0% | 3% | ? | ?
O=C(CSc1nc2ccccc2o1)NC(=O)NCc1ccco1 | -9% | i | -2% | 2% | i | -11%
N#C/C(=C\c1cccnc1)c1ccc(Br)cc1 | 8% | i | 17% | 3% | i | 9%
Cc1cccc(NC(=O)CN2CCN(C(=O)c3oc4c(Cl)cccc4c3C)CC2)c1C | -10% | i | ? | 6% | ? | -3%
COc1ccc(CCNC2=C(Cl)C(=O)N(CCc3ccc(OC)c(OC)c3)C2=O)cc1OC | -11% | ? | 3% | 2% | 21µM* | 0%
CCOC(=O)c1ccc(NC(=O)C2(c3ccc(Cl)cc3)CCCC2)cc1 | -17% | ? | -4% | -18% | ? | -10%
COc1cc(CNc2ncc(-c3ccc(Br)cc3)n2C)cc(OC)c1O | -1% | i | -4% | -12% | i | -2%
